# Results taken from PubChem BioAssay (NCI).
# Several values for one entry are separate records, joined by “and”; a condition that tells them apart may be missing. Identical values can stand only once. About 83,000 compounds went through this panel and 20% of them were active in at least one assay; those are over-represented in the sample as a whole.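 Step 1: grow cells in 96-well plates. Step 2: add test compound at a single concentration. Step 3: incubate 48 h. Step 4: record percent growth.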 Unmarked numbers belong to inactive results. Activity calls are given as the source filed them. The calls were made as follows: active = growth percent below 10; inactive = the rest.
# Test system: HL-60(TB) leukemia
# Assay: NCI-60 one-dose screen, 48 h (100 = growth as untreated, 0 = no growth, -100 = all killed)
smiles,measurement,setting,value
O=C(O)c1c(Cl)c(Cl)c(Cl)c(Cl)c1-c1c2cc(I)c(=O)c(I)c-2oc2c(I)c(O)c(I)cc12,growth,10 µM,103% and 104% and 109%
same,growth,100 µM,-52.2% (active)
CC/C(=C(\c1ccccc1)c1ccc(OCCN(C)C)cc1)c1ccccc1,growth,10 µM,39.6%
same,growth,12.5 µM,-57.1% (active)
O=C(O)c1sccc1O,growth,10 µM,62.6%
same,growth,100 µM,3.63% (active)
CCN(Cc1ccccc1)c1ccc(/C=C2\COc3ccccc3C2=O)cc1,growth,10 µM,78.3%
same,growth,100 µM,8.32% (active)
COc1ccc(C(=O)/C=C/c2ccc(OCc3ccc(Cl)cc3)cc2)cc1OC,growth,10 µM,81.2%
same,growth,100 µM,18.7%
CCCCCCCCn1ccc2cc(NC(=O)CN3CCN(c4nc(C)cc(Cl)n4)CC3)ccc21,growth,10 µM unless noted,91.1%
ON1CCCC1,growth,10 µM unless noted,82.3%
CCCCCCCCCCCCCCCc1ccc(Cl)c(O)c1Cl (tested in a mixture with another compound),growth,0.25 µM,18.3%
same,growth,10 µM,118%
S=P(N1CC1)(N1CC1)N1CC1,growth,10 µM,99.5% and 32.7%
same,growth,100 µM,9.95% (active)
CSC1=NC(=Nc2c(C)cccc2C)C2(CCC(C(C)(C)C)CC2)N1c1ccc(Cl)cc1 (stereo not drawn),growth,10 µM unless noted,53.4%
CCCCNc1ccc(C#N)c(OCCN(CC)CC)c1,growth,10 µM unless noted,88.8%
COc1cccc2c1C(=O)c1c(O)c3c(c(O)c1C2=O)C[C@@](O)(C(=O)CO)C[C@@H]3OC1CC(N)C(O)C(C)O1 (stereo partly drawn),growth,0.0025 µM,100%
same,growth,2.5 µM,81.9%
same,growth,10 µM,-21.8% (active)
S=c1nc[nH]c2nc[nH]c12,growth,10 µM,13.8%
same,growth,50 µM,12.6%
